Source: PubChem BioAssay AID588453 (National Center for Advancing Translational Sciences (NCATS), 2011)
Hit rate of the full screen: of about 390,000 compounds, about 4,000 (1%) were called active. Not shown: some 4% with an inconclusive outcome. The list comes from a sample in which actives are over-represented; it also holds similar structures and randomly drawn compounds. Entries that show only a call come without a potency. A number with no mark means an inactive call. Calls come from the whole dose curve; as a rule, active = well fitted inhibition curve with a large enough effect; inconclusive = small, poorly fitted or top-dose-only effect; inactive = no such curve, though single readings can be large or run the other way.

Target: Thioredoxin reductase 1, cytoplasmic (Rattus norvegicus) (UniProt O89049)
Sequence (O89049 whole entry, looked up): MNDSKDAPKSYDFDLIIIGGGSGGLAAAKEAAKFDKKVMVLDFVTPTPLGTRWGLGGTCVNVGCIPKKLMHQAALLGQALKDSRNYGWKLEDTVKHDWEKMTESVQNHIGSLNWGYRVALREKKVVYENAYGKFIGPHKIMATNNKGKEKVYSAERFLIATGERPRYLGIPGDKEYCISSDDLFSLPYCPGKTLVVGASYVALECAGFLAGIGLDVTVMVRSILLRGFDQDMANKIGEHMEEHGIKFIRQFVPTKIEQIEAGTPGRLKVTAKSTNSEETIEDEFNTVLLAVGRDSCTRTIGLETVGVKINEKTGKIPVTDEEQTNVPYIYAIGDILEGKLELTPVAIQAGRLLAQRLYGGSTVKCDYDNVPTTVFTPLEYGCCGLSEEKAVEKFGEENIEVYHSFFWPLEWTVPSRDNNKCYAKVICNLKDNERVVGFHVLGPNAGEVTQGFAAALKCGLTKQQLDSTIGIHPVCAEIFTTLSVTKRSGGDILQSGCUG
Experiment: qHTS Assay for Inhibitors of Mammalian Selenoprotein Thioredoxin Reductase 1 (TrxR1): qHTS; note: nearly all actives have a fitted effect of over 65% in size
Conditions: recombinant rTrxR1, NADPH fluorescence consumption, selenite substrate; series mostly up to 114 µM
How it was run: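 Rat TrxR1 (90 nM in the dispensed reagent) was pre-reduced with 400 uM NADPH for 5 min at room temperature, then incubated with compound for 15 min. After 400 uM selenite was added, NADPH fluorescence (Ex 340/Em 450 nm) was followed for 8 min.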
Potency is the fitted concentration of half-maximal effect.

SMILES	Potency	activity change, negative = inhibition
CCOCCCNC(=O)c1c(NC(=O)c2nc(SC)ncc2Cl)sc2c1CCCC2	inactive	–
Cc1cccc(C(=O)O)c1[N+](=O)[O-]	inactive	–
C[N+]1(CC(=O)c2cccs2)CCOCC1	inactive	–
CSc1n[nH]c(-c2ccco2)n1	inactive	–
NC1CCN(O)C1=O (configuration not stated)	inactive	–
Cc1cc(C)c(NC(=O)c2cc3sc(Cl)cc3n2C)c(C)c1	inactive	–
COc1ccc(C(C)=O)cc1COC(=O)Cn1cnc2ccccc2c1=O	17.8 µM (active)	–
O=C(CCc1nc(CN2CCN(S(=O)(=O)c3ccc(Br)cc3)CC2)no1)N1CCCCC1	inactive	–
CCNC(=O)Cn1nc(C)n2c(cc3c(OC)cccc32)c1=O	inactive	–
CC(C)Oc1ccc(/C=C(\NC(=O)/C=C/c2ccco2)C(=O)NCCc2nc3ccccc3[nH]2)cc1	17.8 µM (active)	–
COc1ccc(S(=O)(=O)Nc2cccc3cccnc23)c(N)c1	inactive	–
O=S(=O)(Nc1ccc2nc(-c3cccc(Cl)c3)oc2c1)c1ccccc1	inactive	–
COc1ccccc1NC(=O)c1cc(C2CC2)nc2c1c(C)nn2-c1ccc(C)cc1	inactive	–
C=CC1=C(C(=O)O)N2C(=O)[C@@H](NC(=O)/C(=N/OCC(=O)O)c3csc(N)n3)[C@H]2SC1	inactive	–
Cc1ccc(-c2nc(=N)sn2Cc2ccccc2)cc1	inactive	–
CCCN(CCC)c1c([N+](=O)[O-])c(=O)oc2ccccc12	inactive	–
NNc1cccc(C=Cc2ccccc2)cc1=O	17.8 µM (active)	–
COc1cc(C(=O)N(Cc2ccc(C(C)C)cc2)C2CCS(=O)(=O)C2)cc(OC)c1OC (configuration not stated)	inactive	–
COc1ccccc1NC(=O)N(O)C1(C#N)CCCCC1	inactive	–
Cc1cc(C)c2c(n1)nn1c(-n3ccnc3)cc(C)nc21	8.91 µM (active)	–
O=C(Nc1ccccc1Cl)N1CCC(CN2CCCCC2)CC1	–	24.2% [at 57.1 µM]
COc1ccc(C(=O)COC(=O)COc2ccc(C)c(C)c2)cc1	inactive	–
CO[C@H]1O[C@@H]2O[C@@]3(C)CC[C@@H]4[C@@H](C)CC[C@@H]([C@H]1C)[C@@]24OO3	inactive	–
Cc1cc(N2CCN(c3cccc(C(F)(F)F)c3)CC2)n2nc(-c3ccccc3)nc2n1	inactive	–
Cc1cccc(-n2ccnc2SCC(=O)Nc2cc(C(F)(F)F)ccc2Cl)c1	inactive	–
COc1cc2[nH]c(=S)n(CCN3CCCCC3C)c(=O)c2cc1OC (configuration not stated)	inactive	–

SMILES	Potency	activity change, negative = inhibition
O=C(Nc1ccccc1)/C(=C\c1ccco1)NC(=O)c1ccco1	50.1 µM (active)	–
O=C(Cc1ccccc1)Nc1sc2c(c1C(=O)Nc1ccc(Br)cc1)CCC2	inactive	–
Nc1ncnc2nnsc12	inactive	–
CC(C)c1ccc(NC(=O)CN(C)S(=O)(=O)c2ccc3c(c2)c(=O)n(C)c(=O)n3C)cc1	inactive	–
O=C(/C=C/c1ccc(Cl)cc1Cl)c1cccnc1	4.47 µM (active)	–
CCOc1ccccc1NC(=O)CCn1cnnn1	inactive	–
CCOc1ccc(N2C(=O)/C(=C/c3ccc(C)o3)N(C)C2=S)cc1	31.6 µM (active)	–
CCCCOc1ccc(CN2C(=O)C(=O)c3cc(Br)cc(C)c32)cc1OC	inactive	–
Cc1cccc(NC(=O)C2CCCN2S(=O)(=O)c2cccc3nsnc23)c1C (configuration not stated)	inactive	–
CCOC(=O)c1[nH]c(C)c(CCC(=O)N2CCN(c3ccccc3)CC2)c1C	inactive	–
CNC(=O)NC(=O)CSc1nnc(-c2ccc(F)cc2)n1CC1CCCO1 (configuration not stated)	inactive	–
CC(=O)/C(C)=N/O	inactive	–
Cc1ccc(N(CC(=O)NCC(C)c2ccccc2)S(=O)(=O)N(C)C)cc1 (configuration not stated)	inactive	–
Cc1ccccc1OCC(=O)Nc1c(C(=O)Nc2ccccc2F)oc2ccccc12	inactive	–
O=C1[C@@H]2C(c3cccnc3)=NO[C@@H]2C(=O)N1c1ccc(Cl)cc1Cl	70.8 µM (active)	–
Cc1cccc(CNC(=O)c2cnc3sc(N4CCCCC4)nn3c2=O)c1	inactive	–
O=C1Oc2ccccc2C(=O)/C1=C/c1ccccc1O	11.2 µM (active)	–
COc1ccccc1C(=O)N/C(=C/c1ccco1)C(=O)Nc1ccc(C(=O)O)cc1	inactive	–
CCc1nn(CC(=O)Nc2cc(C)cc(C)c2)c(=O)c2cc3sccc3n12	inactive	–
CC1(C)C=Cc2c(ccc(C(=O)/C=C/c3ccccc3)c2O)O1	inactive	–
C=Cc1ccc(Cn2c(C(=O)OC)cc3sc(C)cc32)cc1	inactive	–
Cc1ccc(NC(=O)Cn2nnc3sc4c(c3c2=O)CCC(C)C4)cc1 (configuration not stated)	inactive	–
CC(C)(C)C1CCC(NC(=O)c2cnn3c2NC(=C2CC2)C=C3C(F)F)CC1 (configuration not stated)	inactive	–
COc1ccc(C(=O)C2CCCN(S(=O)(=O)c3cccc(C)c3)C2)c(C)c1 (configuration not stated)	inactive	–
Cc1ccc(Cl)cc1N(C)C(=O)C1CCCN(c2ncnc3onc(-c4ccc(F)cc4)c23)C1 (configuration not stated)	inactive	–
COc1cc2[nH]c(C)c(CCN3CCN(c4ccccc4)CC3)c2cc1OC	inactive	–
